# Laboratory results from PubChem BioAssay (Tox21).
# Records with an inconclusive call do not appear. Active and inactive are the calls of the source. Calls come from the whole dose curve; as a rule, active = well fitted cell-killing curve with a large enough effect in the repeat runs; inconclusive = weak or mixed curves; inactive = flat fitted curve, though single readings scatter.
# Assay: qHTS RealTime-Glo MT Cell Viability Assay in HepG2 cells - 16 hour (AID 1224885); note: nearly all actives have a fitted effect of over 50% in size
# Settings: RealTime-Glo luminescence; series mostly up to 76.8 µM; activity change, negative = cytotoxic: at the top concentration
# Source text: U.S. Tox21 Program National Center for Advancing Translational Sciences [NCATS] NIH Chemical Genomics Center [NCGC] U.S. Environmental Protection Agency [EPA] National Institutes of Environmental Health Sciences [NIEHS] National Toxicology Program [NTP] U.S. Food and Drug Administration [FDA] Tox21 Assay Overview: Measure of cell viability is critical in the cell-base assay. Analysis of cell viability is necessary for the characterization of cell responses to cytotoxic drugs and environmental stress. A RealTime-Glo MT Cell Viability Assay to monitor cell viability in real time of continues cell culture during 40 hours of compound treatment was used to screen Tox21 10K library compounds in HepG2 cells. The RealTime-Glo MT Cell Viability Assay is a nonlytic, homogeneous, bioluminescent method to measure cell viability in real time using a simple, plate-based method. The assay involves adding NanoLuc luciferase and a cell-permeant prosubstrate to cells in culture. Viable cells reduce the proprietary prosubstrate to generate a substrate for NanoLuc luciferase. This substrate diffuses from cells into the surrounding culture medium, where it is rapidly used by the NanoLuc Enzyme to produce a luminescent signal. The signal correlates with the number of viable cells, making the assay well suited for cytotoxicity studies.
# Tox21 Assay Protocol Summary: The mixture of HepG2 cell suspension and reagents were dispensed at 600cells/6 ul/well in 1536-well tissue culture treated black solid bottom plates using a Multidrop dispenser. After the assay plates were incubated at a 37 C/5% CO2 incubator for 5 hours, 23 nL of compounds dissolved in DMSO, positive and negative controls was transferred to the assay plate by a pintool work station. The plates were incubated at 37 C for 40 hours. The luminescence intensity were measured at 0h, 8h, 16h, 24h, 32h and 40h time points using ViewLux plate reader during compound treatment.
# % is set by controls: 0 for no effect and ±100 for the full control effect; potency is the fitted concentration of half-maximal effect.
SMILES,"activity change, negative = cytotoxic",Potency
N#CCCO,2.08% (inactive),
COc1ccc([N+](=O)[O-])cc1O,-0.491% [at 35.3 µM] (inactive),
CC(C)Oc1cccc(NC(=O)c2ccccc2C(F)(F)F)c1,-24.6% (inactive),
CN(C)CCc1c[nH]c2ccc(O)cc12,2.24% (inactive),
COP(=O)(CCC(=O)NCO)OC,1.24% (inactive),
[Hg+2].[I-].[I-],,11 µM (active)
CC1(c2ccc(Oc3ccccc3)cc2)OC(=O)N(Nc2ccccc2)C1=O (stereo not given),,49.3 µM (active)
[Cl][Sn]([c]1ccccc1)([c]1ccccc1)[c]1ccccc1,,2.93 µM (active)
CC(C)CCCCCCCOP(=O)(Oc1ccccc1)Oc1ccccc1,-14.8% (inactive),
ClC1=C(Cl)[C@]2(Cl)[C@@H]3[C@@H]4C[C@@H]([C@H]5O[C@@H]45)[C@@H]3[C@@]1(Cl)C2(Cl)Cl,,43.6 µM (active)
ClC1=C(Cl)[C@]2(Cl)[C@@H]3[C@@H](Cl)[C@H](Cl)C[C@@H]3[C@@]1(Cl)C2(Cl)Cl,-6.88% (inactive),
O=C(CCCN1CCC2(CC1)C(=O)NCN2c1ccccc1)c1ccc(F)cc1,-20.8% [at 35.3 µM] (inactive),
O=[N+]([O-])O.O=[N+]([O-])O.[Cd],-16.8% (inactive),
N#Cc1ccccc1N,-0.887% (inactive),
COP(=O)(OC)SCn1c(=O)oc2cc(Cl)cnc21,-16.8% (inactive),
N#CCCSCCC#N,1.12% (inactive),
CC(C)(C)C(O)C(Oc1ccc(-c2ccccc2)cc1)n1cncn1 (stereo not given),-22.2% (inactive),
Clc1ccc(-c2ccc(Cl)c(Cl)c2Cl)c(Cl)c1Cl,0.541% (inactive),
CC1(C)CC/C(=C/c2ccc(Cl)cc2)C1(O)Cn1cncn1 (stereo not given),-7.75% (inactive),
CCOP(=S)(OCC)SCS(=O)(=O)C(C)(C)C,-14.7% (inactive),

SMILES,"activity change, negative = cytotoxic",Potency
CSCCCN=C=S,-9.53% (inactive),
CCS(=O)(=O)c1cccnc1S(=O)(=O)NC(=O)Nc1nc(OC)cc(OC)n1,0.392% (inactive),
CCCCCCCCCCCCCCC(Br)C(=O)O (stereo not given),-25.3% (inactive),
CC(=O)C(Cl)(Cl)Cl,-24.8% (inactive),
BrC(Br)C(Br)(Br)Br,-19.1% (inactive),
CC(C)(COCC1CO1)COCC1CO1 (stereo not given),-6.65% (inactive),
S=C=Nc1cccc2ccccc12,-1.87% (inactive),
CCOP(=O)(NC(C)C)Oc1ccc(SC)c(C)c1 (stereo not given),-11.2% (inactive),
CN(C)C1CSSSC1,2.21% (inactive),
O=C/C(Cl)=C(/Cl)C(=O)O,,inactive
Oc1c(Br)c(Br)c(Br)c(Br)c1Br,-6.86% (inactive),
CN(CCCC(=O)c1cccnc1)N=O,-3.6% (inactive),
CN(C)S(=O)(=O)N(SC(F)(Cl)Cl)c1ccccc1,,15.5 µM (active)
Cc1cc(C)c(C2=C(OC(=O)CC(C)(C)C)C3(CCCC3)OC2=O)c(C)c1,-0.0498% (inactive),
Clc1ccc(-c2ccccc2)cc1,1.68% (inactive),
BrCC(Br)c1ccccc1 (stereo not given),-0.591% (inactive),
Oc1ccccc1Br,-0.743% (inactive),
CCCCCCCCCCCCCCCCCCn1cc[n+](C)c1,,43.4 µM (active)
CN(C)c1ccc(N=Nc2ccccc2)cc1,-17.7% (inactive),
CCCCN(CCCC)C(=S)[S-].CCCCN(CCCC)C(=S)[S-].[Zn+2],,34.7 µM (active)
